The values below come from publication PMC5540273 (PLoS ONE, 2017).

For one assay, the system named is RIPK5. The note with it: concentration: 1 μM, replicates: in singlicate, n = 1.
The next assay concerns ROCK1. Conditions: concentration: 1 μM, replicates: in singlicate, n = 1.
The test system of the next assay is ROCK2. The note with it: concentration: 1 μM, replicates: in singlicate, n = 1.
A further assay deals with ROS1. The note with it: concentration: 1 μM, replicates: in singlicate; n = 1.
Assay [1] concerns RPS6KA4(Kin.Dom.1-N-terminal). Conditions: concentration: 1 μM, replicates: in singlicate, n = 1.
Assay [2] deals with RPS6KA4(Kin.Dom.2-C-terminal). Conditions: concentration: 1 μM, replicates: in singlicate, n = 1.
Assay [3] has as its system RPS6KA5(Kin.Dom.1-N-terminal). Conditions: concentration: 1 μM, replicates: in singlicate, n = 1.
Assay [4] has as its system RPS6KA5(Kin.Dom.2-C-terminal). The note with it: concentration: 1 μM, replicates: in singlicate, n = 1.
The subject of assay [5] is T1, RSK1(Kin.Dom.1-N-terminal).
T1 construct: gene RPS6KA1
Conditions: concentration: 1 μM, replicates: in singlicate; n = 1.

The test system of assay [6] is T2, RSK1(Kin.Dom.2-C-terminal).
T2 construct: gene RPS6KA1
The note with it: concentration: 1 μM, replicates: in singlicate, n = 1.

The structures appear in SMILES notation. Several values for one entry are separate records, joined by “and”; a condition that tells them apart may be missing. Identical values can stand only once. Like-named read-outs stand apart in the source and are kept apart here.
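Further: KINOMEscan kinase panel screen.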

`Cl.Cl.Cl.Fc1ccc(-c2ncn(C3CCNCC3)c2-c2ccnc(Nc3ccccc3)n2)cc1` [SB-238039]: the “%Inh” value with RIPK5 (1 µM) is 82% and 61%; in the assay on ROCK1 (1 µM), 27% and 0%; in the assay on ROCK2 (1 µM), 32% and 9%; in the assay with ROS1, 0%; in assay [1] (1 µM), 16% and 4%; in assay [2] (1 µM), 0% and 4%. Besides, the “%Inh” value in assay [3] (1 µM) was 36% and 11%; in assay [4] (1 µM) it was 23% and 0%; in [5], 0%; in assay [6] (1 µM), 64% and 35%.

`Cn1ccc2ncnc(Oc3ccc(NC(=O)Nc4ccncc4)c(Cl)c3)c21`: the “%Inh” value (with RIPK5; with ROCK1; with ROCK2; with ROS1; in assay [1]; in assay [2]) was 0% each time. For the same molecule, the “%Inh” value is listed as 13% in [3], 0% in assay [4], 0% in assay [5] and 0% in assay [6].

In the case of `O=c1cc(N2CCOCC2)nc2n(Cc3cccc(Cl)c3Cl)c(C3CC3)nn12` [GSK2358994], the “%Inh” value in the assay with RIPK5 was found to be 7%; in the assay with ROCK1 it was 0%; with ROCK2 it was 0%; with ROS1, 0%; in assay [1] it was 0%; in [2], 16%. Also, the “%Inh” value is recorded as 0% in assay [3], 0% in assay [4], 0% in assay [5] and 17% in [6].

In the case of `Fc1ccc(-c2ncn(CCCN3CCOCC3)c2-c2ccccn2)cc1` [SB-211742], the “%Inh” value is on record as 0% in the assay with RIPK5; 0% with ROCK1; 0% with ROCK2; 0% with ROS1; 26% in assay [1]; 0% in [2]. In addition, the “%Inh” value in assay [3] is given as 0%; in assay [4], 5%; in assay [5], 0%; in assay [6] it was 16%.

For `O=C(c1ccc(-c2cc(-c3c[nH]nc3-c3ccccn3)ccn2)cc1)N1CCOCC1` [GW812171], the “%Inh” value in the assay with RIPK5 was 22%; in the assay with ROCK1 it was 0%; in the assay on ROCK2, 24%; with ROS1 it was 0%; in [1], 6%; in [2], 0%. For the same molecule, the “%Inh” value in [3] was 0%; in [4], 0%; in [5] it was 14%; in assay [6], 0%.

In the case of `Cl.Oc1cccc(Nc2ccnc3cc(-c4ccncc4)ccc23)c1` [GW494601], the “%Inh” value is 0% with RIPK5; 88% in the assay on ROCK1; 72% in the assay on ROCK2; 34% with ROS1; 0% in assay [1]; 0% in [2]. Also, the “%Inh” value in assay [3] worked out at 16%; in assay [4], 16%; in [5] it was 0%; in assay [6] it was 13%.

Turning to `O=c1cc(N2CCOCC2)nc2n(Cc3cccc(C(F)(F)F)c3)ccn12` [GSK2297543], the “%Inh” value in the assay with RIPK5 came to 0%; in the assay on ROCK1, 0%; in the assay with ROCK2, 17%; with ROS1 it was 32%; in [1], 13%; in [2], 0%. Besides, the “%Inh” value in [3] was determined as 4%; in assay [4], 6%; in [5], 0%; in assay [6] it was 15%.

As for `COc1ccc(S(=O)(=O)NC2CCN(c3cc(C)nc(Nc4cccc(C#N)c4)n3)CC2)cc1.O=C(O)C(F)(F)F` [GSK1653539], the “%Inh” value in the assay on RIPK5 is reported as 0%; with ROCK1, 0%; in the assay with ROCK2, 0%; in the assay on ROS1, 16%; in assay [1], 0%; in assay [2] it was 0%. Further, the “%Inh” value in assay [3] came to 2%; in assay [4], 23%; in assay [5], 8%; in assay [6] it was 0%.

For `N#Cc1ccc(-c2cc(-c3c[nH]nc3-c3ccccn3)ccn2)cc1` [GW693028], the “%Inh” value is given as 0% in the assay with RIPK5; 28% in the assay on ROCK1; 3% in the assay with ROCK2; 0% in the assay with ROS1; 5% in assay [1]; 0% in assay [2]. Further, the “%Inh” value was found to be 19% in assay [3], 10% in [4], 13% in assay [5] and 0% in assay [6].

Regarding `Fc1ccc(-c2nn3c(OCC(F)(F)F)cccc3c2-c2ccncc2)cc1` [GW514784], the “%Inh” value is given as 0% in the assay on RIPK5; 36% with ROCK1; 34% with ROCK2; 13% in the assay on ROS1; 10% in assay [1]; 0% in assay [2]. Besides, the “%Inh” value in assay [3] is 12%; in [4] it was 13%; in [5] it was 6%; in [6], 29%.

Turning to `O=C(NCCCN1CCOCC1)c1cccc(Nc2nccc(Nc3ccc(Oc4ccccc4)cc3)n2)c1` [GW663929], the “%Inh” value with RIPK5 worked out at 7%; in the assay on ROCK1, 0%; in the assay on ROCK2, 27%; with ROS1 it was 25%; in assay [1] it was 0%; in assay [2] it was 0%. Also, the “%Inh” value in [3] came to 0%; in assay [4] it was 32%; in assay [5] it was 18%; in assay [6], 20%.

On to `C[C@@H](Oc1cc(-n2cnc3ccc(NC(=O)NC(C)(C)C)cc32)sc1C(N)=O)c1ccccc1Cl` [GSK346294], for which the “%Inh” value with RIPK5 amounted to 10%; in the assay with ROCK1, 4%; in the assay on ROCK2 it was 17%; in the assay on ROS1 it was 33%; in assay [1], 11%; in assay [2], 0%. Moreover, the “%Inh” value in assay [3] was found to be 13%; in [4], 14%; in assay [5], 0%; in [6], 15%.

As for `Cc1cccc(Cn2ccn3c(=O)cc(N4CCOCC4)nc23)c1` [GSK2297542], the “%Inh” value in the assay with RIPK5 was 1%; in the assay on ROCK1, 17%; with ROCK2, 27%; in the assay with ROS1 it was 30%; in assay [1], 13%; in assay [2], 0%. For the same molecule, the “%Inh” value came to 16% in [3], 0% in assay [4], 27% in assay [5] and 25% in [6].

On to `Cl.Nc1ncnc2occ(-c3ccc(NC(=O)Nc4cc(C(F)(F)F)ccc4F)cc3)c12` [SB-707548], for which the “%Inh” value stood at 28% in the assay with RIPK5; 38% with ROCK1; 74% in the assay on ROCK2; 50% with ROS1; 48% in [1]; 0% in assay [2]. In addition, the “%Inh” value is listed as 63% in assay [3], 16% in assay [4], 18% in assay [5] and 30% in [6].
